Assay results published in PubChem BioAssay AID1159580 (chemical genetic matrix, 2015).
About 2,000 (36%) of roughly 5,500 compounds were called active. Inconclusive results (about 18%) are left out. Cut-off read from the data, not from the text of the source: active = normalized growth mostly below about 0.91 (no sharp cut-off); inconclusive = no clear call, values can overlap the other calls; inactive = mostly above about 0.92. Some of the results follow.

Assay: chemical genetic growth profiling, strain panel (AID 1159580);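 note: tested at 20 µM; growth read once vehicle control cultures reached saturation at 30 °C; 1 = growth at the plate median or of vehicle wells; lower values mean less growth of the strain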
Settings: S. cerevisiae deletion strains, growth OD

Measured: normalized growth

C[C@@H]1CC2C3CCC4=CC(=O)C=C[C@]4(C)[C@@]3(F)[C@@H](O)C[C@]2(C)[C@@]1(O)C(=O)CO (stereo partly drawn)
inactive: locus YAL021C, strain ccr4, stronger effect = lower value 0.96 | locus YAL026C, strain drs2, stronger effect = lower value 0.988 | locus YAL030W, strain snc1, stronger effect = lower value 0.969 | locus YBL061C, strain skt5, stronger effect = lower value 0.976 | locus YBR009C, strain hhf1, stronger effect = lower value 0.989 | locus YBR023C, strain chs3, stronger effect = lower value 0.999 | locus YBR171W, strain sec66, stronger effect = lower value 0.947 | locus YBR231C, strain swc5, stronger effect = lower value 0.978 | locus YBR279W, strain paf1, stronger effect = lower value 1 | locus YCL011C, strain gbp2, stronger effect = lower value 0.988 | locus YCL016C, strain dcc1, stronger effect = lower value 1.03 | locus YCL069W, strain vba3, stronger effect = lower value 0.975 | locus YCR088W, strain abp1, stronger effect = lower value 0.978 | locus YDL005C, strain med2, stronger effect = lower value 0.966 | locus YDL040C, strain nat1, stronger effect = lower value 0.964 | locus YDR001C, strain nth1, stronger effect = lower value 0.966 | locus YDR069C, strain doa4, stronger effect = lower value 0.96 | locus YDR137W, strain rgp1, stronger effect = lower value 1.02 | locus YDR159W, strain sac3, stronger effect = lower value 0.968 | locus YDR195W, strain ref2 0.948 | locus YDR297W, strain sur2, stronger effect = lower value 0.988 | locus YDR334W, strain swr1, stronger effect = lower value 0.957 | locus YDR335W, strain msn5, stronger effect = lower value 0.976 | locus YDR392W, strain spt3, stronger effect = lower value 1.06 | locus YEL003W, strain gim4, stronger effect = lower value 0.973 | locus YEL037C, strain rad23, stronger effect = lower value 0.974 | locus YEL061C, strain CIN8 (second series), stronger effect = lower value 0.976 | locus YER015W, strain faa2, stronger effect = lower value 0.995 | locus YER016W, strain bim1, stronger effect = lower value 1.03 | locus YER111C, strain swi4, stronger effect = lower value 0.971 | locus YER155C, strain BEM2 (second series), stronger effect = lower value 0.958 | locus YFR010W, strain ubp6, stronger effect = lower value 0.958 | locus YGL167C, strain pmr1, stronger effect = lower value 0.957 | locus YGL173C, strain kem1, stronger effect = lower value 0.964 | locus YGL227W, strain vid30, stronger effect = lower value 0.987 | locus YGL240W, strain doc1, stronger effect = lower value 0.966 | locus YGL253W, strain hxk2, stronger effect = lower value 1 | locus YHR013C, strain ard1, stronger effect = lower value 0.995 | locus YHR027C, strain rpn1, stronger effect = lower value 0.993 | locus YHR030C, strain SLT2, stronger effect = lower value 1.02 | locus YHR079C, strain IRE1, stronger effect = lower value 1.01 | locus YHR142W, strain chs7, stronger effect = lower value 0.948 | locus YJL092W, strain hpr5, stronger effect = lower value 0.964 | locus YJL095W, strain BCK1 (second series), stronger effect = lower value 0.967 | locus YJL095W, strain BCK1, stronger effect = lower value 1.02 | locus YJL115W, strain asf1, stronger effect = lower value 0.976 | locus YJL129C, strain trk1, stronger effect = lower value 0.976 | locus YJL154C, strain vps35, stronger effect = lower value 0.951 | locus YJL164C, strain tpk1, stronger effect = lower value 1.01 | locus YJL166W, strain qcr8, stronger effect = lower value 0.916 | locus YJR066W, strain TOR1, stronger effect = lower value 0.997 | locus YKL160W, strain elf1, stronger effect = lower value 0.989 | locus YKR026C, strain gcn3, stronger effect = lower value 0.98 | locus YKR091W, strain srl3, stronger effect = lower value 0.961 | locus YLL001W, strain dnm1, stronger effect = lower value 0.911 | locus YLL026W, stronger effect = lower value 0.985 | locus YLL041C, strain sdh2, stronger effect = lower value 0.972 | locus YLR027C, strain aat2, stronger effect = lower value 0.976 | locus YLR113W, strain HOG1, stronger effect = lower value 1.03 | locus YLR221C, strain rsa3, stronger effect = lower value 1.02 | locus YLR258W, strain gsy2, stronger effect = lower value 0.987 | locus YLR262C, strain YPT6 (second series), stronger effect = lower value 0.943 | locus YLR320W, strain mms22, stronger effect = lower value 1 | locus YLR342W, strain FKS1, stronger effect = lower value 0.951 | locus YLR357W, strain rsc2, stronger effect = lower value 0.966 | locus YLR370C, strain arc18, stronger effect = lower value 0.996 | locus YLR384C, strain iki3, stronger effect = lower value 0.982 | locus YML120C, strain ndi1, stronger effect = lower value 0.969 | locus YMR058W, strain fet3, stronger effect = lower value 0.981 | locus YMR125W, strain sto1, stronger effect = lower value 0.951 | locus YMR129W, stronger effect = lower value 0.993 | locus YMR205C, strain PFK2, stronger effect = lower value 0.969 | locus YMR231W, strain pep5, stronger effect = lower value 0.96 | locus YNL071W, strain lat1, stronger effect = lower value 0.971 | locus YNL183C, strain NPR1, stronger effect = lower value 0.965 | locus YNL209W, strain ssb2, stronger effect = lower value 0.997 | locus YNL248C, strain rpa49, stronger effect = lower value 1.01 | locus YNL322C, strain KRE1 (second series), stronger effect = lower value 0.962 | locus YNR049C, strain mso1, stronger effect = lower value 0.984 | locus YOR001W, strain rrp6, stronger effect = lower value 0.976 | locus YOR070C, strain gyp1, stronger effect = lower value 0.997 | locus YOR080W, strain dia2, stronger effect = lower value 0.948 | locus YOR083W, strain WHI5, stronger effect = lower value 0.968 | locus YOR106W, strain vam3, stronger effect = lower value 0.933 | locus YOR231W, strain MKK1, stronger effect = lower value 1.01 | locus YOR265W, strain rbl2, stronger effect = lower value 0.986 | locus YOR270C, strain vph1, stronger effect = lower value 0.955 | locus YOR290C, strain snf2, stronger effect = lower value 1.02 | locus YPL051W, strain arl3, stronger effect = lower value 1.01 | locus YPL078C, strain atp4, stronger effect = lower value 0.928 | locus YPL106C, strain sse1, stronger effect = lower value 0.981 | locus YPL240C, strain hsp82, stronger effect = lower value 0.98 | locus YPL256C, strain CLN2, stronger effect = lower value 1.01
